Where “and” joins values, the source holds several entries; their conditions need not be identical. Equal entries are not always repeated. This is part of a sample that, as a whole, favours compounds with a hit. Of some 83,000 tested, about 20% had one in any assay.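 A percent growth of 40 corresponds to 60% growth inhibition; 0 means no net growth; -100 means all cells died. Active threshold: below 10.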 Some compounds were tested as several samples or in several runs, with calls that do not always agree. Calls of active or inactive are those of the source.
Columns and labels:
Experiment in all cases: NCI-60 one-dose screen, 48 h (100 = growth as untreated, 0 = no growth, -100 = all killed)
RPMI-8226 leukemia = conditions: 10 µM
OVCAR-8 ovarian = conditions: 10 µM
OVCAR-5 ovarian = conditions: 10 µM
OVCAR-4 ovarian = conditions: 10 µM
SK-OV-3 ovarian = conditions: 10 µM
IGROV1 ovarian = conditions: 10 µM
OVCAR-3 ovarian = conditions: 10 µM
HS 578T breast = conditions: 10 µM
NCI/ADR-RES ovarian = conditions: 10 µM
BT-549 breast = conditions: 10 µM
MDA-MB-435 melanoma = conditions: 10 µM
SW-620 colon = conditions: 10 µM
Experimental: Growth inhibition of the SW-620 human tumor cell line is measured as a screen for anti-cancer activity. Cells are grown in 96 well plates and exposed to the test compound for 48 hours. Compounds are tested at a single concentration, which is 10^-5 M for most compounds. The reported endpoint is percent growth (GI% or GIPRCNT), where numbers from 0 - 100% represent growth inhibition, and numbers from -100% - 0 represent cell death. For example, a value of 40 represents 60% growth inhibition. A value of 0 means no net growth occurred over the course of the experiment. A value of -40 indicates 40% of cells at the beginning of the experiment died by the end of the experiment. A value of -100 means all cells are dead at the end of the experiment.
NCI-60 Human Tumor Cell Lines Screen was performed using the standard one-dose NCI protocol, which is described in more detail at https://dtp.cancer.gov/discovery_development/nci-60/default.htm.
Compounds with GIPRCNT values below 10 were considered active. Activity score was based on GIPRCNT using the following formula: […]
Score is 0 for GIPRCNT values of 100 or above, 50 for GIPRCNT values of 0, and 100 for GIPRCNT values of -100.

MCF7 breast = tested on: MCF7 breast
HCT-116 colon = conditions: 10 µM
HCC-2998 colon = conditions: 10 µM
KM12 colon = conditions: 10 µM
SR leukemia = conditions: 10 µM
T-47D breast = conditions: 10 µM

SMILES | growth (RPMI-8226 leukemia) | growth (OVCAR-8 ovarian) | growth (OVCAR-5 ovarian) | growth (OVCAR-4 ovarian) | growth (SK-OV-3 ovarian) | growth (IGROV1 ovarian) | growth (OVCAR-3 ovarian) | growth (HS 578T breast) | growth (NCI/ADR-RES ovarian) | growth (BT-549 breast) | growth (MDA-MB-435 melanoma) | growth (SW-620 colon) | growth (MCF7 breast; 10 µM) | growth (HCT-116 colon) | growth (HCC-2998 colon) | growth (KM12 colon) | growth (SR leukemia) | growth (T-47D breast) | growth (MCF7 breast; 100 µM)
C#CCN(Cc1ccc2nc(N)[nH]c(=O)c2c1)c1ccc(C(=O)NC(CCC(=O)O)C(=O)O)cc1 (stereo not given) | 51.3% (inactive) | 39.3% (inactive) | 107% (inactive) | 103% (inactive) | 49.7% (inactive) | 109% (inactive) | 67.2% (inactive) | 88.9% (inactive) | 47.7% (inactive) | 76.9% (inactive) | 90.7% (inactive) | 61.8% (inactive) | 22.4% (inactive) | 45.7% (inactive) | 31.6% (inactive) | 70.2% (inactive) | – | – | –
Cc1ccc(Sc2ccccc2N)cc1 | 89.8% (inactive) | 79.1% (inactive) | 82.7% (inactive) | 93.6% (inactive) | 94.9% (inactive) | 76.2% (inactive) | 121% (inactive) | 110% (inactive) | 84.3% (inactive) | 89.8% (inactive) | 120% (inactive) | 58.3% (inactive) | 53.7% (inactive) | 55.8% (inactive) | 132% (inactive) | 102% (inactive) | 71.6% (inactive) | 99.8% (inactive) | –
COc1ccc(C(=O)C(CN(C)C)CN(C)C)cc1 | 64.3% (inactive) | 41.1% (inactive) | 116% (inactive) | -93.8% (active) | 108% (inactive) | 140% (inactive) | -85% (active) | 83% (inactive) | 101% (inactive) | 112% (inactive) | 36.8% (inactive) | -80.5% (active) | 14.3% (inactive) | 4.91% (active) | 109% (inactive) | 108% (inactive) | -46.3% (active) | 9.04% (active) | –
Cc1cc(N(CCOS(C)(=O)=O)CCOS(C)(=O)=O)ccc1C=Nc1ccc(-c2nc(Cc3ccccc3)sc2C)cc1 | 62.3% (inactive) | – | 67% (inactive) | – | 3.43% (active) | 11.4% (inactive) | 41.9% (inactive) | 79.8% (inactive) | 40.7% (inactive) | 52.8% (inactive) | 63.2% (inactive) | 61.6% (inactive) | 36.8% (inactive) | 63.4% (inactive) | -28.3% (active) | 68.7% (inactive) | 23.4% (inactive) | 20.5% (inactive) | –
COc1cc([C@@H]2c3cc4c(cc3[C@@H](Nc3ccc(NC(=O)c5cc([N+](=O)[O-])cn5C)cc3)[C@H]3COC(=O)[C@H]23)OCO4)cc(OC)c1O | – | – | – | – | – | – | – | – | – | – | – | – | – | – | – | – | – | – | 5.63% (active)
O=[N+]([O-])c1cc[n+]([O-])cc1 | 102% (inactive) | 103% (inactive) | 145% (inactive) | 111% (inactive) | 130% (inactive) | 107% (inactive) | 114% (inactive) | 104% (inactive) | 103% (inactive) | 92.4% (inactive) | 112% (inactive) | 99.3% (inactive) | 97.6% (inactive) | 107% (inactive) | 97% (inactive) | 104% (inactive) | 107% (inactive) | 120% (inactive) | –
C=C1C(=O)OC2CC1C(OC(C)=O)C/C(C)=C/CC/C(C)=C\CCC2(C)O (stereo not given) | -22.3% (active) | – | 65.7% (inactive) | -0.648% (active) | 102% (inactive) | – | 3.4% (active) | 72% (inactive) | 17.9% (inactive) | -83.9% (active) | 18.6% (inactive) | 1.39% (active) | 10.6% (inactive) | -64.7% (active) | -51.2% (active) | 23.2% (inactive) | -25.1% (active) | 4.13% (active) | -90.9% (active)
CC1=CC(=C(c2ccc(N)cc2)c2ccc(N)cc2)C=CC1=N | -15.6% (active) and 33.4% (inactive) | 6.23% (active) and 16% (inactive) | 46.8% (inactive) and 53.3% (inactive) | 24.1% (inactive) and 33.7% (inactive) | 38.2% (inactive) | 70% (inactive) | -35.6% (active) and 28.4% (inactive) | 23.6% (inactive) and 89.5% (inactive) | 86.6% (inactive) and 101% (inactive) | 5.57% (active) and 81.8% (inactive) | 13.6% (inactive) and 24% (inactive) | 17.2% (inactive) and 39.1% (inactive) | 9.83% (active) and 19.6% (inactive) | 14% (inactive) and 11.5% (inactive) | 21.1% (inactive) and 48.1% (inactive) | 0.202% (active) and 9.48% (active) | 14.7% (inactive) and 24.8% (inactive) | 3.11% (active) and 11.3% (inactive) | –
CN(C)CCOC1(Cc2ccc(Cl)cc2Cl)CCC(C(C)(C)C)CC1 (stereo not given) | 11.6% (inactive) and -10% (active) | 36.5% (inactive) and -27.3% (active) | 43.8% (inactive) and 5.22% (active) | 36.1% (inactive) and 15.1% (inactive) | 69.6% (inactive) and 57.8% (inactive) | 41.7% (inactive) and 25.3% (inactive) | 39.5% (inactive) and 11.1% (inactive) | 52.4% (inactive) and 49.6% (inactive) | 27% (inactive) and 44.4% (inactive) | 58.8% (inactive) and 24% (inactive) | 11% (inactive) and -57.6% (active) | -51.8% (active) and -57.6% (active) | -46.4% (active) and -87.7% (active) | 13.2% (inactive) and -81.3% (active) | -92.9% (active) and -95.5% (active) | 20.2% (inactive) and -46.6% (active) | -34.8% (active) and -29.5% (active) | -21.2% (active) and -41.1% (active) | –
